# Experimental data as given in PubChem BioAssay AID2472 (National Center for Advancing Translational Sciences (NCATS), 2010).
# Several values for one entry are separate records, joined by “and”; a condition that tells them apart may be missing. Equal entries are not always repeated. The whole screen tested about 290,000 compounds, of which about 2,000 (0.69%) were called active. Rule as the data show it: active = activity change below about -30%; inactive = the rest, inconclusive results apart. The entries come from a sample that favours actives as a whole. The source holds several records for some structures; these can differ, active in one and inactive in another.
# Test: qHTS Assay for Inhibitors of Fructose-1,6-bisphosphate Aldolase from Giardia Lamblia: Coupling assay counterscreen
# Conditions: coupling enzyme system counterscreen, AmpLite Red fluorescence; at 58.2 µM (top of the series)
# From the text: MLPCN Grant: MH085699-01 Assay Provider: Osnat Herzberg, University of Maryland NCGC Assay Overview: The objective of this project is to obtain compounds that inhibit Giardia lamblia growth. G. lamblia is a human pathogen which afflicts impoverished nations; it is the most common cause of outbreaks of diarrhea in the United States. During the course of our study of potential drug targets in Giardia, we have identified the Class II (Zn2+ functions in electrophilic catalysis) fructose-1,6-bisphosphate aldolase (FBPA) as an excellent candidate for drug targeting. FBPA is a key glycolytic pathway enzyme, essential for G. lamblia survival. The human FBPA belongs to the Class I aldolases, which have a different substrate binding site structure and a radically different catalytic mechanism (employing a lysine-Schiff base intermediate). Therefore, affinity-based or mechanism-based inhibitors of the Giardia FBPA are expected not to interfere with the catalytic function of the human FBPA. A glyceraldehyde-3-phosphate dehydrogenase/triose phosphate isomerase/NAD/arsenate coupled assay was adapted to the 1536-well HTP format for use in the primary screen. This was done by coupling it to a diaphorase/resazurin/resorufin reaction that can be monitored by fluorescence (excitation, 544 nm; emission, 590 nm). Compounds identified in this screen will be further evaluated by coupling the […]/triose phosphate isomerase/NADH assay to a phenazine methosulfate/tetranitroblue tetrazolium color reaction. False positives due to the dehydrogenases and diaphorase inhibition will be eliminated, and selectivity assay will triage inhibitors of mammalian triose phosphate isomerase and the Class I FBPA. G. lamblia FBPA inhibitors identified by the in vitro analyses will be examined for growth inhibition of Giardia trophozoites, and for cytotoxicity in human cells. This assay specifically addresses whether activity observed in the primary screen (AID 2451) is related to inhibition of the coupling assay used, as opposed to inhibition of aldolase. Actives in this assay are considered inconclusive for activity against aldolase.
# NCGC Assay Protocol: Step,Parameter,Value,Description 1,Coupling enzyme reagent,2 uL,glyceraldehyde-3-phosphate 2,Compound,23 nL,3.68 nM-57.5 uM final concentration 3,Time,10 min,RT Incubation 4,Substrate/detection Reagent,2 uL,Substrate + enzyme coupling system + AmpLite Red kit 5,Time,20 min,RT Incubation 6,Detector,525 nm/598 nm (Fluorescence),ViewLux Fluorescence Read (Read 1) Notes: 1,Medium-binding black solid-bottom Kalypsys plates. FRD or Kalypsys dispenser. 2,Compound Library (10 mM ,1:5 dilution). Pin-transferred for a [final] range of 3.68 nM-57.5 uM. 3,RT incubation 4,FRD or Kalypsys dispenser, 2 uL of reaction mixture. Bottle kept at 4C and covered in foil to protect from light. 5,RT incubation 6,ViewLux Protocol 1194; Excitation filter wheel A (525/20 Pol; BODIPY TMR FP), Emission filter wheel B (598/25 S; BODIPY TMR FP S). Keywords: Fructose-bisphosphate aldolase, FBPA , Giardia lamblia , Giardia, HTS, Inhibitors
# % is scaled to controls: 0 for no effect and ±100 for the full control effect.
row,Compound,"activity change, negative = inhibition"
1,C[C@H]1C/C=C/[C@@H]2[C@@H]3O[C@]3(C)[C@@H](C)[C@H]3[C@H](Cc4ccccc4)NC(=O)[C@]32OC(=O)O/C=C/[C@](C)(O)C1=O,1.28% (inactive)
2,CN(C)C[C@H]1CCCC[C@]1(O)c1cccc(O)c1,0.267% (inactive)
3,N#Cc1cc(Br)c(O)c(Br)c1,2.57% (inactive)
4,Cc1cccc2c(CCN)c[nH]c12,-2.64% (inactive)
5,Nc1ccc(-c2ccc(N)c(N)c2)cc1N,3.84% (inactive)
6,CC(=O)[O][Sn]([c]1ccccc1)([c]1ccccc1)[c]1ccccc1,-1.83% (inactive)
7,CCOC(=O)c1c(N)n(Cc2ccccc2)c2nc3ccccc3nc12,-2.59% (inactive)
8,C/C(CCc1c[nH]c2ccccc12)=N\O,-2.5% (inactive)
9,NCCc1c[nH]c2ccc(O)cc12,-9.84% (inactive) and -40.6% (active)
10,CCOC(=O)C(O)(c1ccc(NC(=O)c2ccco2)c(OC)c1)C(F)(F)F (stereo not given),-4.29% (inactive)
11,C[C@]12O[C@H](C[C@@]1(O)C(=O)O)n1c3ccccc3c3c4c(c5c6ccccc6n2c5c31)CNC4=O,0.208% (inactive)
12,COc1cc(Cn2c(N)c(C(=O)NCc3ccco3)c3nc4ccccc4nc32)cc(OC)c1OC,-52% (active)
13,C[C@@H]1C[C@H]2CC[C@H](O2)[C@H](C)C(=O)O[C@@H](C)C[C@@H]2CC[C@@H](O2)[C@@H](C)C(=O)O[C@H](C)C[C@H]2CC[C@H](O2)[C@H](C)C(=O)O[C@@H](C)C[C@@H]2CC[C@@H](O2)[C@@H](C)C(=O)O1,-0.707% (inactive)
14,CO[C@H]1[C@@H](O)[C@@H](C)O[C@H](O[C@H]2[C@H](Oc3cccc4c(O)c5c(=O)oc6ccc(C)c7c(=O)oc(c34)c5c67)O[C@H](C)[C@H](O)[C@@H]2O)[C@@H]1O,-47.8% (active)
15,CCCCCCCCCCCCN=C(N)N,-0.411% (inactive)
